According to publication PMC7862700, “An all-to-all approach to the identification of sequence-specific readers for epigenetic DNA modifications on cytosine”:

Assays:
Test in all cases: DAPPL (digital affinity profiling via proximity ligation, sequencing); 10 mM Tris-HCl pH 7.5, 50 mM NaCl, 1 mM DTT, 4% glycerol, room temperature, 30 min; GST-TFs on glutathione beads, 16-mer random dsDNA library, 0.1% formaldehyde crosslink after washing; high values mean tight binding
Settings in all cases: protein: recombinant; tags: N-terminal GST; dsDNA, one strand shown
ETV1 = ETV1 (Homo sapiens, UniProt P50549 1-477)
ETV1, sequence (P50549 whole entry, the tested form may be a part): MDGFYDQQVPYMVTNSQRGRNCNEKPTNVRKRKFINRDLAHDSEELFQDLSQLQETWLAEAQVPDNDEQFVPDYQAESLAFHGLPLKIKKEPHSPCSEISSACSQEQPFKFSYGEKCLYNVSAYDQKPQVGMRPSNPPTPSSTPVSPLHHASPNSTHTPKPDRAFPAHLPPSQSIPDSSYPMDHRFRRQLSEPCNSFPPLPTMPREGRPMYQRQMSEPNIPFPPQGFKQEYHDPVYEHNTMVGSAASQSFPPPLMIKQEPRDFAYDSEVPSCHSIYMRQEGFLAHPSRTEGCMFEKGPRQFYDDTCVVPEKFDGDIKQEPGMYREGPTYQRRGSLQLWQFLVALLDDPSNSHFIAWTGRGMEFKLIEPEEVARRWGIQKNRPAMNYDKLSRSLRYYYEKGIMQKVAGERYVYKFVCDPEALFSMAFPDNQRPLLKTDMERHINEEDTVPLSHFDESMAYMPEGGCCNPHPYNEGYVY
Method in brief: (§1)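 Yeast served to express human transcription factors as GST fusions, which were then captured on glutathione beads and labelled with DNA barcodes. Pooled with a tag-only sample, they were incubated with 200 nmole of a 16-mer random double-stranded DNA library for 30 min at room temperature in Tris/NaCl/DTT/glycerol buffer, washed, crosslinked with 0.1% formaldehyde, ligated by proximity, amplified by PCR and sequenced. Dividing each hexamer's read frequency for a factor by its frequency for the tag-only sample gives the binding signal.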

ERF = molecular target: T1, ERF (Homo sapiens, UniProt P50548 1-548)
T1 sequence: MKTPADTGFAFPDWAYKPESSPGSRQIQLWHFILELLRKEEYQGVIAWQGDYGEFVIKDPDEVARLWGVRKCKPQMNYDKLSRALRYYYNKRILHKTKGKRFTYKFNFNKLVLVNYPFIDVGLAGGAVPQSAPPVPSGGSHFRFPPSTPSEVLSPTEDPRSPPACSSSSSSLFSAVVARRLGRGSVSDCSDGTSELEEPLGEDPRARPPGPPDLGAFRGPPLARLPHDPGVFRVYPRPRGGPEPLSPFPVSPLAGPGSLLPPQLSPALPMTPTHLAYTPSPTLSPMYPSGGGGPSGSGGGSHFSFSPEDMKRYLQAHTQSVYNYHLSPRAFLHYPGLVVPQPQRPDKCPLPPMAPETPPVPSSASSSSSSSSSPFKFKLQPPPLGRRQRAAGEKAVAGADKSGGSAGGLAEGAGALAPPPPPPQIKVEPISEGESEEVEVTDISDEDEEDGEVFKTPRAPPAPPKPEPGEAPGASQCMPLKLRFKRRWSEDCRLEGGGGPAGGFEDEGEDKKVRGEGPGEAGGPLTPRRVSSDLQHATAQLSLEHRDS
Method in brief: as §1

ETV3L = molecular target: T2, ETV3L (Homo sapiens, UniProt Q6ZN32 1-361)
T2 sequence: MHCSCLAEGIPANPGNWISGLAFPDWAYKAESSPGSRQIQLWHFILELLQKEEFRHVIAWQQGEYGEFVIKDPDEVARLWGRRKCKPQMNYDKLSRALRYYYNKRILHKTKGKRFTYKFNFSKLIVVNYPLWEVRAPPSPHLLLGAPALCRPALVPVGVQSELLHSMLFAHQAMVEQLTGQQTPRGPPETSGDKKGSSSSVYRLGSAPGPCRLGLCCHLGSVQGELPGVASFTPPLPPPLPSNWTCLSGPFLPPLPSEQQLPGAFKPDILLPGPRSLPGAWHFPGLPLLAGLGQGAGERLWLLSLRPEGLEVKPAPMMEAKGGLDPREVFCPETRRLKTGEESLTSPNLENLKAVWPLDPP
Method in brief: as §1

ETS2 = molecular target: T3, ETS2 (Homo sapiens, UniProt P15036 1-469)
T3 sequence: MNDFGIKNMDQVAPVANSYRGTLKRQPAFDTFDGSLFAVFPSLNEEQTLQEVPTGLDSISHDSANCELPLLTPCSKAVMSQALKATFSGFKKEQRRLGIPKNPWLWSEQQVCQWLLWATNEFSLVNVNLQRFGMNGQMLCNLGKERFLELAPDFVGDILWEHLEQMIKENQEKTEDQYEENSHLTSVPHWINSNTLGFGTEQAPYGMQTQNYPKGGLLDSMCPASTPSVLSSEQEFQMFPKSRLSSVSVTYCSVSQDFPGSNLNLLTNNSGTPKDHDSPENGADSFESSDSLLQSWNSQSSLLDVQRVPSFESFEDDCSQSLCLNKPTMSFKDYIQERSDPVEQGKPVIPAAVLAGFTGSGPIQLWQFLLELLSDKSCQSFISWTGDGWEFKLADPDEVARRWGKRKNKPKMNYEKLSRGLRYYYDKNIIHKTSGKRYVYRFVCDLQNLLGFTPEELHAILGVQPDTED
Method in brief: as §1

SPDEF = molecular target: T4, SPDEF (Homo sapiens, UniProt O95238 1-335)
T4 sequence: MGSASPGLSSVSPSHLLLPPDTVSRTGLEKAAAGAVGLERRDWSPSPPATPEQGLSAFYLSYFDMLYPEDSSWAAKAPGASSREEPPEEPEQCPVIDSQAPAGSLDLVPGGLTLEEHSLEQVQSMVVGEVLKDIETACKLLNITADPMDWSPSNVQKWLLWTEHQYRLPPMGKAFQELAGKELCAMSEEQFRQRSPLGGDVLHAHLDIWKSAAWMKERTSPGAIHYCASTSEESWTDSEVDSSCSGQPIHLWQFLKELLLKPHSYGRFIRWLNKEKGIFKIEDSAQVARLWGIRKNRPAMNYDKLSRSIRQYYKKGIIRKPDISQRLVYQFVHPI
Method in brief: as §1

ETV7 = molecular target: T5, ETV7 (Homo sapiens, UniProt Q9Y603 1-341)
T5 sequence: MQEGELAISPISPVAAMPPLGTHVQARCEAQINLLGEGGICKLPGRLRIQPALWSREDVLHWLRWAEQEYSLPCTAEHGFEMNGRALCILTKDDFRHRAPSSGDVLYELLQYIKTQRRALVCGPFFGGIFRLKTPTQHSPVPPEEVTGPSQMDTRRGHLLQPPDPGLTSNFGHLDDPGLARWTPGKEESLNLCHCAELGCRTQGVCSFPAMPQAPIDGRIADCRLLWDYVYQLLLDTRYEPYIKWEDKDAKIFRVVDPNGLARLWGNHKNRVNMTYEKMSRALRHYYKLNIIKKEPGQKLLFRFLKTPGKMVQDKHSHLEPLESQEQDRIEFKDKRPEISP
Method in brief: as §1

ELF5 = molecular target: T6, ELF5 (Homo sapiens, UniProt Q9UKW6-2 1-255)
T6 sequence: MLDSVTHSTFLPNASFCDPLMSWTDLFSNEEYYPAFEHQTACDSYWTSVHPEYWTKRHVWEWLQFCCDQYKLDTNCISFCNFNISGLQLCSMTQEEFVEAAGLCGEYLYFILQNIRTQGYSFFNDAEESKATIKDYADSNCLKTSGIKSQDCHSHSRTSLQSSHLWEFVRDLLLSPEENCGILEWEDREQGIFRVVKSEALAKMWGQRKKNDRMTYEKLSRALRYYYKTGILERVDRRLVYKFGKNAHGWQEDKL
Method in brief: as §1

ETV3 = molecular target: T7, ETV3 (Homo sapiens, UniProt P41162-2 1-143)
T7 sequence: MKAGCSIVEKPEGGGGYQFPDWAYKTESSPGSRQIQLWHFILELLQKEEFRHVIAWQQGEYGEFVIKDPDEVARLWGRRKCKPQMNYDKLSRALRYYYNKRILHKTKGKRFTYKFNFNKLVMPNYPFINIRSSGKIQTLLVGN
Method in brief: as §1

ETV6 = ETV6 (Homo sapiens, UniProt P41212 1-452)
ETV6, sequence (P41212 whole entry): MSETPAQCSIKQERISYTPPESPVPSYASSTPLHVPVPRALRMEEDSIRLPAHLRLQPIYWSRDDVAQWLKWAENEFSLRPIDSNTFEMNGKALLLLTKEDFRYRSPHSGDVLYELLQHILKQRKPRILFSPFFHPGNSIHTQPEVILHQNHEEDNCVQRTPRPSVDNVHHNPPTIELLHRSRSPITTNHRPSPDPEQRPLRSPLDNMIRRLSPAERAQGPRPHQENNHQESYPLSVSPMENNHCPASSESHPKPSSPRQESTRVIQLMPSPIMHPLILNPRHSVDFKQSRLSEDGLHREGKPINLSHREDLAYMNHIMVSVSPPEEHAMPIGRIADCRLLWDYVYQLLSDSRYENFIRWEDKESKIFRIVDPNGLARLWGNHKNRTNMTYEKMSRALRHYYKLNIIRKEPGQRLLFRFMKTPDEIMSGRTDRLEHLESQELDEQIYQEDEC
Method in brief: as §1

For GTTTCG, the binding signal (ETV1) was 1.27 fold enrichment (6-mer frequency, TF over GST control), the binding signal (ERF) was 1.38 fold enrichment (6-mer frequency, TF over GST control) and the binding signal (ETV3L) was 1.33 fold enrichment (6-mer frequency, TF over GST control). The binding signal (ETS2) was 1.15 fold enrichment (6-mer frequency, TF over GST control), the binding signal (SPDEF) was 1.27 fold enrichment (6-mer frequency, TF over GST control) and the binding signal (ETV7) was 1.27 fold enrichment (6-mer frequency, TF over GST control). The binding signal (ELF5) was 1.12 fold enrichment (6-mer frequency, TF over GST control), the binding signal (ETV3) was 1.32 fold enrichment (6-mer frequency, TF over GST control) and the binding signal (ETV6) was 1.23 fold enrichment (6-mer frequency, TF over GST control).
